Assay outcomes: PubChem BioAssay, National Center for Advancing Translational Sciences (NCATS)
The full list was thinned out, with hits kept by preference.
IL-1B inflam inh = inhibitors of inflammasome signaling (IL-1 beta secretion); activity change, % at 57.5 µM; actives 4.7% (n = 360,000); THP-1 LPS/ATP IL-1B secretion, AlphaLISA, 16 h; stronger effect = lower value; in the data active = activity change below about -50%; inconclusive = mostly about -30% to -49%
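THP-1 cells pretreated 1 hr with compounds (up to 57.5 uM final), then stimulated with LPS (250 ng/mL final) plus ATP (1.25 mM final); secreted IL-1B measured by AlphaLISA after 16 hr, decreased signal indicating inhibition.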
TDP1 cell CPT = growth inhibition of DT40 Tdp1-/-;hTDP1 cells with camptothecin (screen for TDP1 inhibitors); Potency, µM (titrated, usually from 46.2 µM), for inactives: at the top dose activity change, negative = growth inhibition, actives largely listed as inhibitors; actives 12% (n = 420,000); chicken DT40 Tdp1-/-;hTDP1 cells + 20 nM CPT, ATP luminescence, 48 h; also: potency is read from the fitted curve at half-maximal effect; nearly all actives have a fitted effect of over 55% in size
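Cell growth measured by CellTiter-Glo luminescence after a minimum 48 h, 37 C compound exposure with 20 nM CPT in Tdp1-knockout DT40 cells stably expressing hTDP1, seeded 400/well; qHTS titration format.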
ALOX12 inh = inhibitors of human 12S-lipoxygenase ALOX12; purified 12hLO, xylenol orange hydroperoxide absorbance; actives 1.1% (n = 580,000); P18054; Potency, µM (highest dose often 108 µM), without a hit: at the highest dose activity change, negative = inhibition, most hits filed as inhibitors; AID 1671190; also: potency is read from the fitted curve at half-maximal effect
Target sequence (P18054 whole entry, looked up): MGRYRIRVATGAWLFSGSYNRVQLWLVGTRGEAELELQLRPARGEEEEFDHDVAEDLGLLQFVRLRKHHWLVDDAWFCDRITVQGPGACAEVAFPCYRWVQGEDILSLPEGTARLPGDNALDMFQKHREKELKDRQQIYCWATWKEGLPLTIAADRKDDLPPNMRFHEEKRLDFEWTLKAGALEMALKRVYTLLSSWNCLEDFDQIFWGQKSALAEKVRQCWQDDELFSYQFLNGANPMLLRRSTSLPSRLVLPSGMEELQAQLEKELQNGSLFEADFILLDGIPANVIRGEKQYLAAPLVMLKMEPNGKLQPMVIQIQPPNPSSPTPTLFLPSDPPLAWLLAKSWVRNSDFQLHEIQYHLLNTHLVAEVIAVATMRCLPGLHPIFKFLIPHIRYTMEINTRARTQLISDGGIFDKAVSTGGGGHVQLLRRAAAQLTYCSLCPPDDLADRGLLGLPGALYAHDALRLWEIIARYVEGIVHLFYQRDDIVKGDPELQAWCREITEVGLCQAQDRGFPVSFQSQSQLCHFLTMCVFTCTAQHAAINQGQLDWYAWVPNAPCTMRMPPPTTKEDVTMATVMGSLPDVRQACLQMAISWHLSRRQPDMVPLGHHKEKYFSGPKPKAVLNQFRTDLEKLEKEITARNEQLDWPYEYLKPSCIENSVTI
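Hydroperoxide product was detected by ferrous iron/xylenol orange as the 573 to 405 nm absorbance ratio. Arachidonic acid at 40 uM (final) was turned over for 30 min at room temperature by 150 nM human 12hLO, pH 7.0 Hepes buffer, after 15 min compound preincubation.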
TDP1 cell noCPT = qHTS for Inhibitors of human tyrosyl-DNA phosphodiesterase 1 (TDP1): qHTS in cells in absence of CPT; DT40 Tdp1-/- hTDP1 cells, no CPT, ATP luminescence, 48 h; Potency, µM (titrated, usually from 46.2 µM), inactives show at the top dose activity change, negative = growth inhibition, most hits filed as inhibitors; actives 15% (n = 420,000); AID 686978, 2013; also: potency is read from the fitted curve at half-maximal effect; nearly all actives have a fitted effect of over 55% in size
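Luminescent ATP content (CellTiter-Glo) served as the growth readout. Knockout chicken DT40 cells expressing human TDP1 were exposed to compounds without camptothecin for a minimum 48 hr at 37 °C.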
HT1080 IDH1KD tx = HT-1080 IDH1 knockdown cell toxicity (counter line); HT-1080 IDH1 knockdown viability, ATP luminescence, 48 h; Potency, µM (top dose mostly 46.1 µM), for inactives: at the top dose activity, negative = toxicity, usual class: cytotoxic; actives 2% (n = 360,000);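 also: potency is read from the fitted curve at half-maximal effect; 0% = DMSO wells and -100% = cell-free medium wells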
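HT-1080-IDH1KD cells (IDH1 knocked down), 750/well in RPMI with 5% FBS, treated with compound 48 h at 37 degrees C. Viability by CellTiter-Glo luminescence, normalised to DMSO and no-cell wells; concentration-response curves classed.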
HT1080-NT tox = kills 2HG-producing HT-1080-NT fibrosarcoma cells | AID 686970 | actives 1.6% (n = 360,000) | HT-1080-NT fibrosarcoma viability, CellTiter-Glo ATP luminescence, 48 h | Potency, µM (titrated, usually from 46.1 µM), inactives show at the top dose activity, negative = less viability, most hits filed as cytotoxic;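 also: NT is the 2HG producing partner of a matched IDH1 knockdown line; potency is read from the fitted curve at half-maximal effect; 0% = DMSO-treated cells and -100% = media-only wells without cells; nearly all actives have a fitted effect of over 55% in size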
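Viability of the 2HG-overproducing fibrosarcoma line after 48 hours of compound exposure at 37 degrees C was determined by luminescence with CellTiter-Glo, and concentration-effect curves were then fitted and categorized.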
Active calls of the source: *; ? = inconclusive; . = no result given; [ ] = remark or other dose. Unless noted, calls follow the shape of the dose curve; as a rule, active = well fitted curve in the direction sought with a large enough effect; inconclusive = small, poorly fitted or top-dose-only effect, or another doubt; inactive = no such curve, though single readings can be large; an effect the other way counts as inactive or inconclusive. Unless noted, % is scaled to controls: 0 for no effect and ±100 for the full control effect.

SMILES | IL-1B inflam inh | TDP1 cell CPT | ALOX12 inh | TDP1 cell noCPT | HT1080 IDH1KD tx | HT1080-NT tox
CCCN(C)c1nccnc1OC1CCN(C(=O)c2ccoc2)C1 (centres undefined) | . | . | 45% | . | . | .
CN(C)C[C@@H]1CN(c2ccccn2)C[C@H]1NC(=O)c1cccc(C#N)c1 | . | . | 29% | . | . | .
CCn1c2ccccc2c2cc(NC(=O)CN(C)CC(=O)Nc3ccc(N4CCOCC4)cc3)ccc21 | ? | ? | 1% | 23µM* | 26µM* | -8%
CC1CCN(C(=O)C2CCCN(S(=O)(=O)c3cccc4nsnc34)C2)CC1 (centres undefined) | 7 | ? | -10% | -25% | -1% | -8%
O=C(Nc1ccc(Br)cc1)c1ccccc1Br | -56* | -10% | ? | 19% | 9% | 16%
COc1ccc(NC(=O)C2Cc3c(-c4cccc(C(C)=O)c4)ccnc3O2)cn1 (centres undefined) | 59 | 2.6µM* | 3% | 2.9µM* | 3.3µM* | ?
COc1ccc(OC)c(NC(=O)c2c(NCc3ccc(N(C)C)cc3)sc3c2CCCC3)c1 | . | 21µM* | ? | ? | . | .
C1=C(CCNc2nnnn2-c2ccccc2)CCCC1 | 47 | 18µM* | -5% | ? | -23% | -19%
Cc1ccc(C(=O)[C@@H]2[C@H]3C4COC(O4)C(=O)[C@@H]3[C@H]3C=Cc4ccccc4N32)cc1 (some centres undefined) | . | -3% | . | -18% | . | .
Cc1cc2c(cc1C)NC(CC(=O)Nc1cccc(Cl)c1)C(=O)N2 (centres undefined) | . | 16µM* | 0% | ? | . | .
COCCSc1ccccc1C(=O)Nc1ccc2c(c1)OCO2 | 7 | 4% | -16% | -13% | 0% | 0%
Cc1cc(C)c(/C=C/c2onc(C)c2S(=O)(=O)N2CCC(C(=O)NCC(C)c3ccccc3)CC2)c(C)c1 (centres undefined) | . | 23µM* | -19% | 15µM* | . | .
COc1ccccc1NC(=S)N(CCN1CCOCC1)Cc1ccccc1F | -10 | -1% | 9% | ? | -4% | 1%
O=S1(=O)C=CC(Nc2cccc(Cl)c2)C1 (centres undefined) | -89* | -14% | -12% | -18% | ? | 10µM*
CCCC(c1nnnn1Cc1ccc(OC)cc1)N1CCN(c2ccccc2)CC1 (centres undefined) | 4 | ? | 0% | 23µM* | -5% | 0%
O=C(/C=C/c1ccco1)Nc1nnc(-c2ccco2)s1 | 31 | ? | -21% | ? | -10% | -20%
Cc1ccc(N=Nc2c(N)n[nH]c2N)cc1 | -64* | 2% | 2% | -6% | 20% | 13%
Cc1oc(-c2ccc(C(=O)Nc3ccc(F)cc3)cc2)nc1COc1ccccc1 | . | ? | -12% | ? | . | .
O=C(NC12CC3CC(CC(C3)C1)C2)c1ccc(-c2ccc(Br)cc2)o1 | ? | 23µM* | -21% | 16µM* | ? | -7%
CC(C)(C)OC(=O)CC[C@@H](C(=O)NCCCCCCCCCCC(=O)N1CCN(C(=O)OC(C)(C)C)CC1)n1cc(CCCCCNC(=O)OC(C)(C)C)nn1 | 5 | 5.8µM* | -26% | 4.1µM* | -3% | -7%
COc1cc(NC(=O)c2cc3ccccc3cc2OC)ccc1NC(=O)c1cccs1 | -69* | 23µM* | . | 13µM* | -16% | -30%
O=C(CCc1ncc(-c2ccccc2)o1)N1CCCN(Cc2ccc(F)cc2)CC1 | . | . | 8% | . | . | .
Cn1c(=O)c2c(nc(NCC(O)c3ccccc3)n2Cc2ccc(Cl)cc2Cl)n(C)c1=O (centres undefined) | . | . | -5% | . | . | .
Cc1csc2nc(-c3cccc(NC(=O)c4c(F)cccc4F)c3)cn12 | . | 23µM* | -1% | 23µM* | . | .
Cn1c(=O)c(Nc2ccc(O)cc2)c2c3c(cccc31)C(=O)c1ccccc1-2 | ? | 3.7µM* | 0% | 2.6µM* | -19% | -23%
SMILES | IL-1B inflam inh | TDP1 cell CPT | ALOX12 inh | TDP1 cell noCPT | HT1080 IDH1KD tx | HT1080-NT tox
COc1ccc(Cn2nnnc2C(CC(C)C)N2CCN(c3ccccc3)CC2)cc1 (centres undefined) | -3 | 18µM* | -1% | 15µM* | 3%[9.24 µM] | -5%
CC(C)NC(=O)c1cc(-c2ccccc2F)cc2c1OCCN2Cc1cccnc1 | . | . | 15%[176 µM] | . | . | .
CCCn1c(=O)sc2cc(NC(=O)c3ccccc3Cl)ccc21 | . | 21µM* | -13% | ? | . | .
O=C(NCc1ccccc1F)Nc1ccc2oc(C3CC3)nc2c1 | . | . | -4% | . | . | .
COc1ccc(OC)c(NC(=O)c2ncoc2-c2cccc(Cl)c2)c1 | . | . | -24% | . | . | .
CCOc1ccc(NC(=O)c2nc3ccccc3nc2N(CC)CC)cc1 | . | . | 0% | . | . | .
O=C(Nc1cccc(-c2nc3ccccc3o2)c1)c1ccc(Cl)c([N+](=O)[O-])c1 | . | . | -12% | . | . | .
O=C(COc1ccc2c(=O)c(Oc3ccc(-c4ccccc4)cc3)coc2c1)NCc1ccccc1 | . | . | -16% | . | . | .
COc1ccc(C(=O)N2CCN(c3ccc([N+](=O)[O-])c(NCCc4ccc(OC)c(OC)c4)c3)CC2)cc1 | ? | 4.1µM* | -16% | 2.6µM* | ? | 1.2µM*
CCOc1ccccc1CNC(=O)C1CCN(c2nnc(N3CCCC3=O)s2)CC1 | . | . | 5% | . | . | .
COc1ccc(C(=O)O)c(O)c1 | 0 | 2% | -8% | -14% | 4% | 7%
